Values joined by “and” are separate entries in the source; they are usually repeats but may differ in a detail not shown here. Equal entries are not always repeated. Records with an inconclusive call do not appear. Entries that show only a call come without a potency. Unmarked numbers belong to inactive results. Active and inactive are the calls of the source. Calls come from the whole dose curve; as a rule, active = well fitted cell-killing curve with a large enough effect; inconclusive = small, poorly fitted or top-dose-only effect, or effect the other way; inactive = no such curve, though single readings can be large or run the other way.
test: Viability qHTS for spleen associated tyrosine kinase inhibitor (SYKi) drug resistant MV4-11 cells (AID 1963824); conditions: SYKi-resistant MV4-11 viability, CellTiter-Glo, 72 h; series mostly up to 45 µM; note: nearly all actives have a fitted effect of over 35% in size
Excerpt: Department of Medicine, Hematology/Oncology
University Hospital Frankfurt, Germany.
Trials have shown promising clinical activity of the selective SYK inhibitor entospletinib in patients with high expressing HOXA9/MEIS1 acute leukemias. As the development of resistance mechanisms is a common problem in the use of targeted drugs, we performed a chemical library screen to identify drug sensitivities in SYK inhibitor resistant AML cells. […] Glucocorticoids are potent immunosuppressants which work in part by inhibiting the transcription of cytokine genes.
Described herein is a viability screen to look for activity in the SYK inhibitor drug resistant cell line against four NCATS compound libraries (MIPE 5.0, NPC, NPACT, and Kinase) totaling 11372 compounds. Active hits were reacquired for confirmation and further secondary assay testing.
SEQUENCE No. (e.g., 1, 2, 3, etc.); […] (e.g., Cells, Incubation, Reagent, etc.); VALUE; DESCRIPTION.
1; Media; 2uL; white, solid-bottom Corning assay plate.
2; Compounds; 23nL; Echo acoustic dispenser.
3; Cell; 5uL; 500 cells per well.
4: Incubation; 72hr; 37 C, 5% CO2, 95% humidity.
5; Reagent; 3uL; CellTiter-Glo reagent (Promega).
6; Incubation; 10min; room temperature.
7; Detection; Luminescence; ViewLux plate reader (PerkinElmer).
NOTES (numbers refer to Sequence numbers above
1. Quantitative high-throughput screening (qHTS) of small molecule compounds was conducted on drug resistant SYKi MV4-11 cell line.
2. Twenty-three nanoliter of small molecule compounds were added to each assay plates using the Echo acoustic dispenser (Beckman Coulter).
3. Cells were seeded into the assay plates at a final density of 500 cells in 5uL of media per well using the Multidrop Combi dispenser.
4. Plates were covered with stainless steel gasketed lids and incubated for 72 hours at standard cell culture conditions.
5. Viability was assessed by adding 3uL of CellTiter-Glo detection reagent (Promega).
6. Plates were covered with gasket lids and incubated for 10 minutes at room temperature.
7. Luminescence was measured on a ViewLux plate reader (PerkinElmer).
Potency is the fitted concentration of half-maximal effect.

Row | Structure (SMILES) | Potency | viability, % of control
1 | CCN(CC)CCNC(=O)c1cc(Cl)c(N)cc1OC | inactive | 
2 | CC1=C(C)C(=O)OC(C(C)C2CCC3C4CC=C5CC(OC6OC(COC7OC(CO)C(O)C(O)C7O)C(O)C(O)C6O)CC(O)C5(C)C4CCC23C)C1 (stereo not given) | inactive | 
3 | COc1cc(O)c(C(=O)CCc2ccc(O)cc2)c(O[C@@H]2O[C@H](CO)[C@@H](O)[C@H](O)[C@H]2O)c1 | 11.2 µM (active) | 
4 | CCC[C@@H]1C[C@@H](C(=O)N[C@@H]([C@H]2O[C@H](SC)[C@H](O)[C@@H](O)[C@@H]2O)[C@@H](C)O)N(C)C1 | inactive | 
5 | CNC(=O)Oc1ccc2c(c1)[C@]1(C)CCN(C)[C@@H]1N2C | inactive | 
6 | C=C1CCC2(C(=O)OC3OC(CO)C(O)C(O)C3O)CCC3(C)C(=CCC4C5(C)CCC(OC6OC(CO)C(OC7OC(C)C(O)C(O)C7O)C(OC7OCC(O)C(O)C7O)C6O)C(C)(C)C5CCC43C)C2C1 (stereo not given) |  | 105% [at 9.25 µM]
7 | COc1cc(C)c(C(=O)O[C@H]2[C@@H](O)[C@H](n3ccc(=O)[nH]c3=O)O[C@@H]2CO)c(OC)c1 | inactive | 
8 | c1ccc(CC2=NCCN2)cc1 | inactive | 
9 | O=c1cc(CO)occ1O | inactive | 
10 | O=C(CCCCCCC(=O)Nc1ccc(C2OC(CSc3nc(-c4ccccc4)c(-c4ccccc4)o3)CC(c3ccc(CO)cc3)O2)cc1)NO (stereo not given) | 9.2 µM (active) | 
11 | C[C@@H]1O[C@@H](O[C@H]2[C@@H]3C=CO[C@@H](O[C@@H]4O[C@H](CO)[C@@H](O)[C@H](O)[C@H]4O)[C@@H]3[C@@]3(CO)O[C@@H]23)[C@H](OC(=O)/C=C/c2ccccc2)[C@H](O)[C@H]1O | inactive | 
12 | CC[C@H](NC(=O)[C@H](C)NC)C(=O)N1C[C@@H](O)C[C@H]1Cc1c(-c2[nH]c3cc(F)ccc3c2C[C@@H]2C[C@H](O)CN2C(=O)[C@H](CC)NC(=O)[C@H](C)NC)[nH]c2cc(F)ccc12 | 0.0074 µM (active) | 
13 | C/C(=N\NC(=O)c1cccc(S(=O)(=O)N2CCOCC2)c1)c1cc(Cl)ccc1O | 0.742 µM (active) | 
14 | COC1=CC(=O)O[C@@H](/C=C/c2ccccc2)[C@@H]1O | inactive | 
15 | COC1=Cc2c(nc3n(c2=O)C(C)C(=O)NC3(O)C(C)C)OC=C1 (stereo not given) | inactive | 
16 | Cc1cc2c(F)c(Oc3ncnn4cc(OCC(C)O)c(C)c34)ccc2[nH]1 (stereo not given) | 8.2 µM (active) | 
17 | COc1cccc2c1C(=O)c1c(O)c3c(c(O)c1C2=O)C[C@@](O)(C(=O)CO)C[C@@H]3O[C@H]1C[C@H](N)[C@H](OC2CCCCO2)[C@H](C)O1 (stereo not given in full) | 118 nM (active) and 59 nM (active) | 
18 | O=C(O)c1ccc(-c2c[nH]c3ncc(-c4ccccc4)cc23)cc1C1CCCC1 | 651 nM (active) and 2.35 µM (active) | 
19 | CCCCCCCCCCCCCCCCN | inactive | 
20 | CC1(C)CC[C@]2(C(=O)O[C@@H]3O[C@H](CO)[C@@H](O)[C@H](O)[C@H]3O)CC[C@]3(C)C(=CCC4[C@@]5(C)C[C@@H](O)[C@H](O)C(C)(C)C5[C@H](O)C[C@]43C)[C@@H]2[C@@H]1O (stereo not given in full) | inactive | 

Row | Structure (SMILES) | Potency | viability, % of control
21 | CC(C)(O)C1CCC(C)(C2CCC3(C)C4CCC5C(C)(C(=O)OC6OC(CO)C(O)C(O)C6O)C(O)CC(O)C56CC46CCC23C)O1 (stereo not given) | inactive | 
22 | COC(=O)Nc1nc2ccc(C(=O)c3ccccc3)cc2[nH]1 | 596 nM (active) and 372 nM (active) | 
23 | CC(C)C(NC(=O)c1ccc(O)cc1)C(=O)N1CCCC1C(=O)Nc1c(O)cccc1C(=O)O (stereo not given) | inactive | 
24 | Brc1ccc([C@H]2CN3CCSC3=N2)cc1 | inactive | 
25 | C/C=C(/C)C(=O)O[C@H]1C=C(CO)C(=O)[C@H](OC(=O)/C(C)=C/CO)[C@H]1C(C)C | 1.61 µM (active) | 
26 | CC(=O)N[C@@H](Cc1c[nH]c2ccccc12)C(=O)N[C@@H](CCC(=O)O)C(=O)N[C@@H](Cc1cnc[nH]1)C(=O)N[C@@H](CC(=O)O)C(=O)Nc1ccc2c(C(F)(F)F)cc(=O)oc2c1 | inactive | 
27 | CO[C@@]1(NC(=O)C(C(=O)O)c2ccc(O)cc2)C(=O)N2C(C(=O)O)=C(CSc3nnnn3C)CO[C@@H]21 (stereo not given in full) | inactive | 
28 | CN1CCOC(c2ccccc2)c2ccccc2C1 (stereo not given) | inactive | 
29 | O[C@@](Cc1ncc(CC2(C(F)(F)F)CC2)[nH]1)(c1ccc(-n2cccn2)cc1)C(F)(F)F | 14.6 µM (active) | 
30 | CCC/C=C/C=C/C1CC(O)C2(O)C(=O)OCC12 (stereo not given) | inactive | 
31 | C=CC1(C)CC(OC(=O)C(=C)C(O)COC(C)=O)C(C(=C)C(=O)OC)C(O)C1C(=C)CO (stereo not given) | 10 µM (active) | 
32 | C/C=C1\[C@H](O[C@@H]2O[C@H](CO)[C@@H](O)[C@H](O)[C@H]2O)OC=C(C(=O)OCCc2ccc(O)cc2)[C@H]1CC(=O)OCCc1ccc(O)cc1 | inactive | 
33 | COc1ccc2nc3n[nH]c(C)c3c(NCCOCCO)c2c1 | 16.4 µM (active) and 13.2 µM (active) | 
34 | CNCc1ccc(C)c(NC(=O)c2ccc(Nc3nc(-c4ccccc4)c4ccccc4n3)cc2)c1 | 7.42 µM (active) | 
35 | C=C[C@H]1CN2CC[C@H]1C[C@@H]2[C@@H](O)c1ccnc2ccc(OC)cc12 | inactive | 
36 | C[C@]12C=CC(=O)C=C1CC[C@@H]1[C@@H]2C(=O)C[C@@]2(C)[C@H]1CC[C@]2(O)C(=O)CO | inactive | 
37 | Cn1cc(C2=C(c3c4n(c5ccccc35)CCC(CN)C4)C(=O)NC2=O)c2ccccc21 (stereo not given) | 2.7 µM (active) | 
38 | CC1CCC2C(=CCC(O)C2(C)C)C1(C)Cc1c(O)cc(CO)c(C=O)c1O (stereo not given) | 7.18 µM (active) | 
39 | NS(=O)(=O)c1cc(C2(O)NC(=O)c3ccccc32)ccc1Cl (stereo not given) | inactive | 
40 | CC(C)C(C)(C)C(C)(C)C(C)(C)S | 5.45 µM (active) | 

Source: PubChem BioAssay (NCATS)
